# From PubChem BioAssay (Tox21)
# “And” between values parts separate entries of the source, which are not always exact repeats. Equal entries are not always repeated. Results filed as inconclusive are left out. Where a structure was tested more than once in an assay, its records may differ in their call. The source made the active and inactive calls. Unless noted, calls come from the whole dose curve; as a rule, active = well fitted curve in the direction sought with a large enough effect in the repeat runs; inconclusive = weak or mixed curves; inactive = no such curve, though single readings can be large; an effect the other way counts as inactive or inconclusive.
# Tests used:
# [1] = target: Luciferin 4-monooxygenase (Photinus pyralis) (UniProt P08659); test: qHTS assay to identify small molecule inhibitors of firefly luciferase (AID 1224835); note: nearly all actives have a fitted effect of over 25% in size; note: potency is the fitted concentration of half-maximal effect
# Sequence of Luciferin 4-monooxygenase (Photinus pyralis) (P08659 whole entry, looked up): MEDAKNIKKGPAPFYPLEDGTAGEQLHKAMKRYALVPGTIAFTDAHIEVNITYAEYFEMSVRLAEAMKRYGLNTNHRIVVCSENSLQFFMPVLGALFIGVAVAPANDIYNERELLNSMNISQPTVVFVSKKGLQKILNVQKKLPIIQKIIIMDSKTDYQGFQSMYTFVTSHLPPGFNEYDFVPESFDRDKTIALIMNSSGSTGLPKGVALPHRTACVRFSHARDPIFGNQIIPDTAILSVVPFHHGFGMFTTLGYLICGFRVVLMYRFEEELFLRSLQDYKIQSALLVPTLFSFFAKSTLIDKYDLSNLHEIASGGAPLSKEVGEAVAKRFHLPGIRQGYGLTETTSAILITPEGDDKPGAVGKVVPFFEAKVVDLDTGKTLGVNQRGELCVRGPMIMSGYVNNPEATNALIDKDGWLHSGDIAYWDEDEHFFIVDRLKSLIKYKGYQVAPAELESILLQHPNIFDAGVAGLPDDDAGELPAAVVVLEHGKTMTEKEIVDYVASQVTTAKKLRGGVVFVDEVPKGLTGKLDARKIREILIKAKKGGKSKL
# Procedure, shortened: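 Quantitative HTS format; KM concentrations of both substrates. Purified P. pyralis FLuc activity quantified from luminescence images.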
# [2] = target: Nuclear receptor subfamily 1 group I member 3 (Homo sapiens) (UniProt Q14994); test: qHTS assay to identify small molecule agonists of the constitutive androstane receptor (CAR) signaling pathway (AID 1224839); note: nearly all actives have a fitted effect of over 15% in size; note: potency is the fitted concentration of half-maximal effect;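 for activation: HepG2 cells stably carrying human CAR and a CYP2B6 luciferase reporter; % is set by controls: 0 for no effect and ±100 for the full control effect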
# Sequence of Nuclear receptor subfamily 1 group I member 3 (Homo sapiens) (Q14994 whole entry, looked up): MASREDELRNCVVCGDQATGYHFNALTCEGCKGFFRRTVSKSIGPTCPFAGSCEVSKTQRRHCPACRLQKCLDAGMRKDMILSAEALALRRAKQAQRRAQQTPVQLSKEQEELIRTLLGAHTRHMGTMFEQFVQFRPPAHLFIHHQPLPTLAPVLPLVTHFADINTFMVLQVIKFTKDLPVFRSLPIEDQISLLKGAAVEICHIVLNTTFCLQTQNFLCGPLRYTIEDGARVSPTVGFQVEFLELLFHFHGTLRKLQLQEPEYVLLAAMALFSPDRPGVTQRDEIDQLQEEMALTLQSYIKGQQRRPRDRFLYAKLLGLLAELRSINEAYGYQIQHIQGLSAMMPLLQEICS
# Procedure, shortened: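 HepG2 cells stably expressing hCAR and a CYP2B6-2.2kb luciferase reporter were treated with compounds at 15 concentrations plus 0.75 uM PK11195 (final) for 24 h at 37 C; luminescence was read after ONE-Glo addition.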
# [3] = target: Thyrotropin receptor (Homo sapiens) (UniProt P16473); test: qHTS assay to identify small molecule agonists of the thyroid stimulating hormone receptor (TSHR) signaling pathway (AID 1224843; calls by dose curve; note: nearly all actives have a fitted effect of over 45% in size; note: potency is the fitted concentration of half-maximal effect; for activation: % is set by controls: 0 for no effect and ±100 for the full control effect)
# Sequence of Thyrotropin receptor (Homo sapiens) (P16473 whole entry, looked up): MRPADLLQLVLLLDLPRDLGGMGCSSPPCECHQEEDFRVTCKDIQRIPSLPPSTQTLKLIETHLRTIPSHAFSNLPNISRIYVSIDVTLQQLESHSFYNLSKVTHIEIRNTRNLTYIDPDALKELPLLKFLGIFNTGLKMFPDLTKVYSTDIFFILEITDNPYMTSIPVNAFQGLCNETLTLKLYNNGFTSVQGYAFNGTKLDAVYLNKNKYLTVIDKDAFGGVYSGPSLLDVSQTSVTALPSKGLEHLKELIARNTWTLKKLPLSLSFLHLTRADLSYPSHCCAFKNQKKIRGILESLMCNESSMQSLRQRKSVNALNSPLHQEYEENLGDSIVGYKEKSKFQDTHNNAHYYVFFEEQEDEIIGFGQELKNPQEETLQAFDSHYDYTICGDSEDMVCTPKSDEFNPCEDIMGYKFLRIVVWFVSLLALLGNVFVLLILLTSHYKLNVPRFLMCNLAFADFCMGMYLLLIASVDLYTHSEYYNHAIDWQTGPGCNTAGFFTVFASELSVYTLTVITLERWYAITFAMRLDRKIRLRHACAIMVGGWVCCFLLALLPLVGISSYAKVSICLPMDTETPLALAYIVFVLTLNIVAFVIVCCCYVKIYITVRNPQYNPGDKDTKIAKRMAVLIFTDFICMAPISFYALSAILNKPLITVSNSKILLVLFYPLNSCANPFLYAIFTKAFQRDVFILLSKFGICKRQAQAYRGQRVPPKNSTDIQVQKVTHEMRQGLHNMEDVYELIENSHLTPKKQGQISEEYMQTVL
# Procedure, shortened: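 TSHR-expressing HEK293 cells (800 per well) were exposed to compounds for 30 min at room temperature. cAMP was then detected by HTRF competition with cAMP-d2 and anti-cAMP cryptate, read after 1 h at room temperature. Fifteen concentrations, triplicate.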
# [4] = qHTS assay to identify small molecule agonists of the hypoxia (HIF-1) signaling pathway - cell viability counter screen (AID 1224844; calls by dose curve; note: nearly all actives have a fitted effect of over 50% in size; note: potency is the fitted concentration of half-maximal effect)
# Procedure, shortened: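 Cells (HRE-bla ME-180, 2,000 per well) sat 5 hrs at 37C, got compound for 17 hrs, were read for CCF4-AM FRET, and were finally lysed with CellTiter-Glo for a 30 min room-temperature luminescence read.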
# [5] = qHTS assay to identify small molecule agonists of the hypoxia (HIF-1) signaling pathway (AID 1224846; active = well fitted activation curve with a large enough effect in the signal ratio in the repeat runs, not every such curve was filed as active; the % refers to the signal ratio; note: % is set by controls: 0 for no effect and ±100 for the full control effect)
# Procedure, shortened: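 A low-serum medium (0.5% dialyzed FBS) holding 2,000 HRE-bla ME-180 cells per well is preincubated for 5 hrs, dosed with compounds by pintool, and kept a further 17 hrs at 37C, 5% CO2 before CCF4-AM FRET detection of beta-lactamase.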
# [6] = qHTS assay to identify small molecule agonists of H2AX - cell viability counter screen (AID 1224847; calls by dose curve; note: nearly all actives have a fitted effect of over 30% in size; note: potency is the fitted concentration of half-maximal effect)
# Procedure, shortened: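 Wild-type CHO-K1 cells (10% FBS medium) were plated overnight at 37C, exposed to compounds at 15 concentrations for 3 hr at 37C (0.76% DMSO final), and viability was read as CellTiter-Glo luminescence after 30 min at room temperature.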
# [7] = qHTS RealTime-Glo MT Cell Viability Assay in HEK293 cells - 32 hour (AID 1224868); note: potency is the fitted concentration of half-maximal effect; nearly all actives have a fitted effect of over 50% in size
# Procedure, shortened: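 HEK293 cells seeded with NanoLuc/prosubstrate reagent, rested 5 h at 37 C, then dosed and kept at 37 C up to 40 h. Nonlytic real-time luminescence from viable cells read at 0, 8, 16, 24, 32 and 40 h.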
# [8] = A CellTox Green Cytotoxicity Assay to monitor cytotoxicity in HEK293 cells - 0 hour (AID 1224869); note: % is set by controls: 0 for no effect and ±100 for the full control effect; nearly all actives have a fitted effect of over 50% in size
# Procedure, shortened: (§1)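 Fluorescence intensity, read at 0, 8, 16, 24, 32 and 40 h of compound treatment, reflected dye binding to DNA of dead HEK293 cells; compounds (23 nL, DMSO) were added 5 h after plating cells with reagent.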
# [9] = A CellTox Green Cytotoxicity Assay to monitor cytotoxicity in HEK293 cells - 40 hour (AID 1224871); note: potency is the fitted concentration of half-maximal effect; nearly all actives have a fitted effect of over 45% in size
# Procedure, shortened: as §1
# [10] = qHTS assay to identify small molecule antagonists of the constitutive androstane receptor (CAR) signaling pathway - cell viability counter screen (AID 1224837); note: nearly all actives have a fitted effect of over 45% in size; note: potency is the fitted concentration of half-maximal effect
# Procedure, shortened: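 Counter screen run in HepG2-CYP2B6-hCAR cells: 4 hr settle, compound titration (15 concentrations) with 50 nM CITCO, 23 hr at 37 C/5% CO2, CellTiter-Fluor fluorescence.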
# [11] = qHTS assay to identify small molecule agonists of the estrogen related receptor (ERR) signaling pathway from Tox21 library (AID 1224849; calls by dose curve; note: % is set by controls: 0 for no effect and ±100 for the full control effect; nearly all actives have a fitted effect of over 15% in size); details: ERR reporter cell line, ONE-Glo luciferase, 18 h
# Procedure, shortened: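 Screening used an NTP-provided ERR luciferase cell line. Compounds in DMSO were added 6 h after seeding and left 18 h at 37 C before a 30 min ONE-Glo step and luminescence reading.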
# [12] = qHTS RealTime-Glo MT Cell Viability Assay in HepG2 cells - 40 hour (AID 1224870); note: nearly all actives have a fitted effect of over 50% in size; note: potency is the fitted concentration of half-maximal effect
# Procedure, shortened: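 HepG2 cells mixed with RealTime-Glo MT reagents (NanoLuc plus cell-permeant prosubstrate) were seeded at 600 cells/well, incubated 5 h at 37 C/5% CO2, then pinned with compounds in DMSO; nonlytic luminescence tracked viability during 40 h treatment.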
# [13] = qHTS assay to identify small molecule antagonists of the estrogen related receptor signaling pathway with the pleiotropic PPARgamma coactivator (PGC) from Tox21 10K library - cell viability counter screen (AID 1224840; active = well fitted cell-killing curve with a large enough effect in the repeat runs, not every such curve was filed as active; note: nearly all actives have a fitted effect of over 40% in size; note: potency is the fitted concentration of half-maximal effect)
# Procedure, shortened: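 Following seeding of 2,000 PGC/ERR cells/well and 6 hours' incubation, test compounds were delivered in DMSO. The plates then sat 17.5 hours at 37 C before a fluorogenic live-cell protease reagent (CellTiter-Fluor) was read after 30 min.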
# [14] = qHTS assay to identify small molecule agonists of the estrogen related receptor signaling pathway with the pleiotropic PPARgamma coactivator (PGC) from Tox21 10K library (AID 1224842); note: nearly all actives have a fitted effect of over 15% in size; note: potency is the fitted concentration of half-maximal effect; for activation: % is set by controls: 0 for no effect and ±100 for the full control effect
# Procedure, shortened: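 PGC/ERR reporter cells (NTP line) were seeded 2,000 per well, rested 6 h at 37 C/5% CO2, then pin-dosed with compounds in DMSO for 18 h at 37 C; luciferase read by One-Glo luminescence after 30 min at room temperature.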
# [15] = qHTS assay to identify small molecule agonists of H2AX (AID 1224845; active = well fitted activation curve with a large enough effect in the signal ratio in the repeat runs, not every such curve was filed as active; the % refers to the signal ratio; note: potency is the fitted concentration of half-maximal effect)
# Procedure, shortened: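 Wild-type CHO-K1 cells plated overnight, then exposed 3 hr at 37C to compounds at 15 concentrations (0.76% DMSO). Lysed, then HTRF anti-pH2AX(S139)-cryptate/anti-H2AX-d2 detection after 24 hr at room temperature; emissions 665 and 620 nm.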
# [16] = qHTS RealTime-Glo MT Cell Viability Assay in HepG2 cells - 24 hour (AID 1224867); note: nearly all actives have a fitted effect of over 50% in size; note: potency is the fitted concentration of half-maximal effect
# Procedure, shortened: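 HepG2 cells (600/well) were dispensed with RealTime-Glo reagents, incubated 5 h at 37 °C, then treated with compounds in DMSO for up to 40 h. Nonlytic NanoLuc luminescence reflecting viable cells was read at each stated time point.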
# [17] = qHTS assay to identify small molecule antagonists of the estrogen related receptor (ERR) signaling pathway from Tox21 library (AID 1224848); note: nearly all actives have a fitted effect of over 50% in size; note: potency is the fitted concentration of half-maximal effect
# Procedure, shortened: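 Cells: ERR line, 2,000/well; 6 h preincubation 37 C/5% CO2. Cpd in DMSO via pin tool; 18 h, 37 C. ONE-Glo, 30 min RT, luminescence.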
# [18] = qHTS assay to identify small molecule antagonists of the estrogen related receptor signaling pathway with the pleiotropic PPARgamma coactivator (PGC) from Tox21 10K library (AID 1224841; call rule not given here; note: potency is the fitted concentration of half-maximal effect)
# Procedure, shortened: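 qHTS antagonist format: PGC/ERR cells, 2k/well, compound in DMSO by pin transfer after 6 h attachment, 18 h treatment at 37 C, One-Glo luminescence read at 30 min.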
# [19] = target: Nuclear receptor subfamily 1 group I member 3 (Homo sapiens) (UniProt Q14994); test: qHTS assay to identify small molecule antagonists of the constitutive androstane receptor (CAR) signaling pathway (AID 1224838); note: nearly all actives have a fitted effect of over 40% in size; note: potency is the fitted concentration of half-maximal effect
# Procedure, shortened: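 Cell line: HepG2 double-stable for hCAR and CYP2B6-2.2kb reporter. Agonist: CITCO, 50 nM final. Compounds: 15 concentrations, 24 h, 37 C. Detection: ONE-Glo luminescence.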
# [20] = at 92.4 µM (top of the series) unless noted
smiles,measurement,setting,value
CN(C)CCCN1c2ccccc2Sc2ccc(C(F)(F)F)cc21,Potency,[1],inactive
same,Potency,[2],inactive
same,Potency,[3],inactive
same,Potency,[4],inactive
same,outcome,[5],inactive
same,Potency,[6],inactive
same,Potency,[7],21.3 µM (active)
same,Potency,[8],inactive
same,Potency,[9],26.8 µM (active)
CCCCCCCCCCOCC(O)CN (configuration not stated),Potency,[1],inactive
same,Potency,[10],29.8 µM (active)
same,Potency,[2],inactive
same,Potency,[3],21.1 µM (active)
same,outcome,[5],inactive
same,Potency,[6],55.2 µM (active)
same,"activity change, positive = activation",[11]; [20],-64% [at 42.5 µM] (inactive)
same,Potency,[7],23.9 µM (active)
same,Potency,[8],inactive
same,Potency,[12],15.1 µM (active)
same,Potency,[9],26.8 µM (active)
C/C=C/C(=O)C1=C(C)CCCC1(C)C,Potency,[1],inactive
same,Potency,[10],inactive
same,Potency,[2],inactive
same,Potency,[13],inactive
same,Potency,[14],inactive
same,Potency,[3],inactive
same,Potency,[15],inactive
same,outcome,[5],inactive
same,Potency,[6],inactive
same,"activity change, positive = activation",[11]; [20],-5.63% (inactive)
same,Potency,[16],inactive
same,Potency,[8],inactive
same,Potency,[12],inactive
O=C(Nc1ccc(Cl)c(Cl)c1)c1cc(Cl)cc(Cl)c1O,Potency,[1],3.99 µM (active)
same,Potency,[10],7.7 µM (active)
same,Potency,[13],4.33 µM (active)
same,Potency,[14],inactive
same,Potency,[4],19.5 µM (active)
same,Potency,[15],inactive
same,Potency,[6],10.1 µM (active)
same,Potency,[17],1.09 µM (active)
same,"activity change, positive = activation",[11]; [20],-15.1% (inactive)
same,Potency,[7],4.9 µM (active)
same,Potency,[8],inactive
same,Potency,[12],12.3 µM (active)
same,Potency,[9],49 µM (active)
CCCCCCOc1ccc(O)cc1,Potency,[1],35.6 µM (active)
same,Potency,[2],27.3 µM (active)
same,Potency,[13],inactive
same,Potency,[18],inactive
same,Potency,[14],13.7 µM (active)
same,Potency,[3],inactive
same,Potency,[15],11.3 µM (active)
same,Potency,[6],113 µM (active)
same,Potency,[17],inactive
same,"activity change, positive = activation",[11]; [20],0.107% (inactive)
same,Potency,[7],0.0692 µM (active)
same,Potency,[8],inactive
same,Potency,[12],inactive
same,Potency,[9],19.5 µM (active)
CC=O,Potency,[1],inactive
same,Potency,[19],36 µM (active)
same,Potency,[2],inactive
same,Potency,[13],25.5 µM (active)
same,Potency,[4],40.7 µM (active)
same,Potency,[6],14.9 µM (active)
same,Potency,[16],51.3 µM (active)
same,Potency,[7],0.575 µM (active)
same,Potency,[8],inactive
same,Potency,[12],32.3 µM (active)
same,Potency,[9],51.3 µM (active)
CC(C)(c1cc(Br)c(OCCO)c(Br)c1)c1cc(Br)c(OCCO)c(Br)c1,Potency,[1],inactive
same,Potency,[19],inactive
same,Potency,[13],42.3 µM (active)
same,Potency,[18],16.8 µM (active)
same,Potency,[14],inactive
same,Potency,[4],42.7 µM (active)
same,Potency,[6],87.8 µM (active)
same,Potency,[17],11.9 µM (active)
same,"activity change, positive = activation",[11]; [20],-67.7% (inactive)
same,Potency,[7],13.5 µM (active)
same,Potency,[8],inactive
CCOC(=O)N1CCC(=C2c3ccc(Cl)cc3CCc3cccnc32)CC1,Potency,[1],inactive
same,Potency,[19],inactive
same,Potency,[13],30.6 µM (active)
same,Potency,[4],54.9 µM (active) and inactive
same,Potency,[17],30.6 µM (active) and 26.6 µM (active)
same,"activity change, positive = activation",[11]; at 42.5 µM (top of the series),-46% (inactive)
same,"activity change, positive = activation",[11]; at 92.4 µM (top of the series),-60.8% (inactive)
same,Potency,[7],15.5 µM (active) and 16.9 µM (active)
same,Potency,[8],inactive
same,Potency,[9],43.6 µM (active)
